Here are results for 15 compounds from PubChem BioAssay.

For part of these data: Results with a measured potency or affinity are listed apart. The source made the active and inactive calls.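 How the source made its calls, unless noted: active means dose curve with midpoint inside tested range, moderate steepness, plateau gap beyond fit error, low compound glow and bead-link interference; inactive means the rest.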

The target of experiment [1] is Cell division control protein 42 homolog (Homo sapiens) (UniProt P60953). Put plainly: activated mutant Cdc42 GTP-binding inhibitors, dose response, biochemical, multiplex bead flow cytometry, Bodipy-FL-GTP (AID 1333;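 active means fitted half-maximal concentration within the tested dose range, moderate curve steepness, a statistically real signal drop, and little compound fluorescence or tag-binding interference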). For orientation: A flow cytometer gives signals particle by particle.
Experiment [2] has the same target. Put plainly: wildtype Cdc42 GTP-binding inhibitors, dose response, biochemical, multiplex bead flow cytometry, Bodipy-FL-GTP (AID 1334;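 active means fitted half-maximal concentration within the tested range, moderate curve steepness, significant signal drop, and little compound fluorescence or bead-linkage interference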). Particulars: bead-based flow cytometry, Bodipy-FL-GTP binding to GST-Cdc42; at 100 µM (top of the series) unless noted.
Experiment [3] concerns the target GTPase HRas (Homo sapiens) (UniProt P01112). Put plainly: inhibitors of GTP binding to wildtype Ras, dose response, biochemical, multiplex bead flow cytometry (AID 1335;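 active means fitted half-maximal concentration within 10 nM to 100 µM, steepness 0.5 to 2, significant signal drop, low assay interference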). The following applies: bead-based flow cytometry, Bodipy-GTP binding to GST-Ras; at 100 µM (top of the series) unless noted.
Experiment [4] relates to Ras-related protein Rab-7a (dog), GTP binding. The experiment is described as follows: Rab7 GTP binding inhibitors, potency, dose response, biochemical, wildtype, multiplex bead flow cytometry (AID 1336; call rule not given here).
Experiment [5] has as its target Ras-related C3 botulinum toxin substrate 1 (Homo sapiens) (UniProt P63000). The experiment is described as follows: wildtype Rac1 GTP binding inhibitors, dose response, biochemical, multiplex bead flow cytometry (AID 1340). The following applies: GST-Rac1 beads, Bodipy-FL-GTP binding; at 100 µM (top of the series) unless noted.
Experiment [6] has as its target GTPase HRas (Homo sapiens) (UniProt P01112). Put plainly: activated Ras mutant GTP binding inhibitors, dose response, biochemical, multiplex bead flow cytometry (AID 1341;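 active means dose-response curve with midpoint inside the tested range, moderate steepness, significant amplitude and little compound fluorescence or bead-attachment interference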;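 further: GST-tagged constitutively activated Ras mutant immobilized on beads and multiplexed with other GTPases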).

GTPase HRas (Homo sapiens), sequence (P01112 whole entry, looked up): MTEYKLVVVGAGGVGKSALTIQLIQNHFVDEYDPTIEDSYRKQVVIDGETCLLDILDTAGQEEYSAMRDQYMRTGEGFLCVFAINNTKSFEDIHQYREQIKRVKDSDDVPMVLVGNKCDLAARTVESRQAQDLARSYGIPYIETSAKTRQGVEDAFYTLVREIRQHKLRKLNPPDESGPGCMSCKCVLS
Cell division control protein 42 homolog (Homo sapiens), sequence (P60953 whole entry, looked up): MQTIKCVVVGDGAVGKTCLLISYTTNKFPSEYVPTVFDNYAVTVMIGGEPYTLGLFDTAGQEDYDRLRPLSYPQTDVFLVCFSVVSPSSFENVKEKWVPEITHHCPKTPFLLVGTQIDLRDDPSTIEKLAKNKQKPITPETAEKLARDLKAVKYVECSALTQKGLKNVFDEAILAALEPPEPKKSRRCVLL

As to `CCOC(=O)C1(Cc2ccccc2)CCCN(CCO)C1` (stereo not given), the call in experiment [1], in experiment [4] and in experiment [6] was inactive. The fluorescence, percent of control (lower = inhibition) in experiment [2] worked out at 37.6%. Further, in experiment [3], the GTP binding, percent of control was found to be 80.3%. In addition, the GTP binding signal, raw median fluorescence (lower = inhibition) (MCF (arbitrary fluorescence units)) in experiment [5] is 246.

`O=C(CN1CCN(c2ccc(O)cc2)CC1)Nc1cc(S(=O)(=O)N2CCCCC2)ccc1Cl`: the compound was called inactive in experiment [1], in experiment [4] and in experiment [6]. The fluorescence, percent of control (lower = inhibition) in experiment [2] was found to be 35.8%. Moreover, the GTP binding, percent of control in experiment [3] was 87.7%. The GTP binding signal, raw median fluorescence (lower = inhibition) (MCF (arbitrary fluorescence units)) in experiment [5] is 281.

On to `C=CCN(CC=C)S(=O)(=O)c1ccc(C(=O)Nc2nc3c(s2)CCc2ccccc2-3)cc1`, for which the result in experiment [1], in experiment [4] and in experiment [6] was inactive. The fluorescence, percent of control (lower = inhibition) in experiment [2] was 51.4%. The same compound gave a GTP binding, percent of control in experiment [3] of 57.3%. For the same compound, in experiment [5], the GTP binding signal, raw median fluorescence (lower = inhibition) (MCF (arbitrary fluorescence units)) was found to be 0.

Regarding `Cc1ccc(/C=C2\SC(=S)N(C(Cc3ccccc3)C(=O)O)C2=O)cc1` (stereo not given), the compound was called inactive in experiment [1], in experiment [4] and in experiment [6]. The fluorescence, percent of control (lower = inhibition) in experiment [2] worked out at 28.1%. Also, in experiment [3], the GTP binding, percent of control was determined as 81.2%. In experiment [5], this compound came in with a GTP binding signal, raw median fluorescence (lower = inhibition) (MCF (arbitrary fluorescence units)) of 212.

As for `COc1ccc(N=C2S/C(=C\c3ccc(N4CCOCC4)o3)C(=O)N2CCc2c[nH]c3ccccc23)cc1`, the result in experiment [1], in experiment [4] and in experiment [6] was inactive. Moreover, the fluorescence, percent of control (lower = inhibition) in experiment [2] stood at 133%. This compound also displayed a GTP binding, percent of control in experiment [3] of 212%. The compound also gave a GTP binding signal, raw median fluorescence (lower = inhibition) (MCF (arbitrary fluorescence units)) in experiment [5] of 210.

Take `c1ccc(-c2onc3c2CCCC3)cc1`: the compound was classed as inactive in experiment [1], in experiment [4] and in experiment [6]. For the same compound, the fluorescence, percent of control (lower = inhibition) in experiment [2] was found to be 97.3%. In addition, in experiment [3], the GTP binding, percent of control stood at 144%. Moreover, the GTP binding signal, raw median fluorescence (lower = inhibition) (MCF (arbitrary fluorescence units)) in experiment [5] stood at 192.

Consider `c1ccc(C2=Nn3c(nnc3-c3ccco3)SC2)cc1`, for which the result in experiment [1], in experiment [4] and in experiment [6] was inactive. For the same compound, the fluorescence, percent of control (lower = inhibition) in experiment [2] stood at 34%. This compound displayed a GTP binding, percent of control in experiment [3] of 81.7%. In addition, the GTP binding signal, raw median fluorescence (lower = inhibition) (MCF (arbitrary fluorescence units)) in experiment [5] was found to be 183.

With `CCOc1ccc2c(c1)c(N=NC(=N)N)c(O)n2C`, the compound was called inactive in experiment [1], in experiment [4] and in experiment [6]. The fluorescence, percent of control (lower = inhibition) in experiment [2] stood at 32.4%. For the same compound, the GTP binding, percent of control in experiment [3] amounted to 70.3%. In experiment [5], this compound returned a GTP binding signal, raw median fluorescence (lower = inhibition) (MCF (arbitrary fluorescence units)) of 165.

In the case of `Cc1cccc(NCc2ccc(O)c3ncccc23)c1C`, the call in experiment [1], in experiment [4] and in experiment [6] was inactive. In addition, in experiment [2], the fluorescence, percent of control (lower = inhibition) came to 39.8%. Moreover, in experiment [3], the GTP binding, percent of control worked out at 84.4%. The compound also yielded a GTP binding signal, raw median fluorescence (lower = inhibition) (MCF (arbitrary fluorescence units)) in experiment [5] of 259.

Turning to `S=c1[nH]nc(-c2ccco2)n1-c1ccccc1Cl`, the call in experiment [1], in experiment [4] and in experiment [6] was inactive. Also, the fluorescence, percent of control (lower = inhibition) in experiment [2] was found to be 26.1%. Further, the GTP binding, percent of control in experiment [3] was found to be 60.5%. This compound also displayed a GTP binding signal, raw median fluorescence (lower = inhibition) (MCF (arbitrary fluorescence units)) in experiment [5] of 231.

For `CCOc1ccc(C2=Nn3c(nnc3-c3ccco3)SC2)cc1`, the call in experiment [1], in experiment [4] and in experiment [6] was inactive. The fluorescence, percent of control (lower = inhibition) in experiment [2] came out at 33.2%. For the same compound, the GTP binding, percent of control in experiment [3] was 75.2%. The same compound registered a GTP binding signal, raw median fluorescence (lower = inhibition) (MCF (arbitrary fluorescence units)) in experiment [5] of 179.

Consider `CC1(C)CC2CC(C)(CN2C(=O)c2cccs2)C1` (stereo not given), for which the call in experiment [1], in experiment [4] and in experiment [6] was inactive. Moreover, the fluorescence, percent of control (lower = inhibition) in experiment [2] amounted to 43.3%. Also, the GTP binding, percent of control in experiment [3] stood at 59.5%. For the same compound, the GTP binding signal, raw median fluorescence (lower = inhibition) (MCF (arbitrary fluorescence units)) in experiment [5] was determined as 184.

Regarding `Cc1ccc(OCCn2c(SCC(=O)O)nc3ccccc32)cc1`, the result in experiment [1], in experiment [4] and in experiment [6] was inactive. In addition, the fluorescence, percent of control (lower = inhibition) in experiment [2] turned out to be 59%. This compound also returned a GTP binding, percent of control in experiment [3] of 86.2%. In experiment [5], this compound had a GTP binding signal, raw median fluorescence (lower = inhibition) (MCF (arbitrary fluorescence units)) of 35.2.

For `O=C(NCCc1c[nH]c2ccccc12)c1cccc(S(=O)(=O)Nc2ccccc2Cl)c1`, the compound was classed as inactive in experiment [1], in experiment [4] and in experiment [6]. Further, the fluorescence, percent of control (lower = inhibition) in experiment [2] worked out at 32.1%. Further, in experiment [3], the GTP binding, percent of control was 71.4%. In experiment [5], this compound displayed a GTP binding signal, raw median fluorescence (lower = inhibition) (MCF (arbitrary fluorescence units)) of 175.

As to `Cn1c(N/N=C/c2cccs2)nc2c1c(=O)n(Cc1ccccc1)c(=O)n2C`, the compound was classed as inactive in experiment [1], in experiment [4] and in experiment [6]. Also, in experiment [2], the fluorescence, percent of control (lower = inhibition) worked out at 39.1%. Besides, in experiment [3], the GTP binding, percent of control came out at 51.7%. The GTP binding signal, raw median fluorescence (lower = inhibition) (MCF (arbitrary fluorescence units)) in experiment [5] was 143.
